Source: PubChem BioAssay
TDP1 cell noCPT = qHTS for Inhibitors of human tyrosyl-DNA phosphodiesterase 1 (TDP1): qHTS in cells in absence of CPT; AID 686978, 2013; DT40 Tdp1-/- hTDP1 cells, no CPT, ATP luminescence, 48 h; Potency, µM (top dose mostly 46.2 µM), without a hit: top-dose activity change, negative = growth inhibition, most hits filed as inhibitors; actives 15% (n = 420,000); also: potency is read from the fitted curve at half-maximal effect; nearly all actives have a fitted effect of over 55% in size
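Chicken DT40 Tdp1-/- cells stably complemented with human TDP1 were seeded at 400 cells/well with DMSO in place of 20 nM camptothecin. After compound pinning, cells grew at least 48 hr at 37 °C; viability read by CellTiter-Glo luminescence.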
HT1080NT lethal = kills 2HG-producing HT-1080-NT fibrosarcoma cells | HT-1080-NT fibrosarcoma viability, CellTiter-Glo ATP luminescence, 48 h | actives 1.6% (n = 360,000) | Potency, µM (series often up to 46.1 µM), for inactives: top-dose activity, negative = less viability, usual class: cytotoxic;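 also: NT is the 2HG producing partner of a matched IDH1 knockdown line; potency is read from the fitted curve at half-maximal effect; 0% = DMSO-treated cells and -100% = media-only wells without cells; nearly all actives have a fitted effect of over 55% in size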
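Luminescent CellTiter-Glo readout after 48 hours of compound exposure at 37 degrees C defined viability of HT-1080-NT cells. Activity was normalized to DMSO wells and cell-free media wells; concentration-response curves were fitted and assigned curve classes.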
TDP1 cell CPT = DT40-hTDP1 cell growth loss with CPT; chicken DT40 Tdp1-/-;hTDP1 cells + 20 nM CPT, ATP luminescence, 48 h; Potency, µM (top dose mostly 46.2 µM), without a hit: at the highest dose activity change, negative = growth inhibition, actives largely listed as inhibitors; actives 12% (n = 420,000); also: potency is read from the fitted curve at half-maximal effect; nearly all actives have a fitted effect of over 55% in size
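Chicken DT40 Tdp1-/- cells complemented with human TDP1, 400 cells/well, exposed to compounds plus 20 nM camptothecin for at least 48 h at 37 C; viability read as ATP content by CellTiter-Glo luminescence.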
HT1080 IDH1KD tx = toxicity to HT-1080 IDH1 knockdown cells (counter line) | HT-1080 IDH1 knockdown viability, ATP luminescence, 48 h | Potency, µM (titrated, usually from 46.1 µM), inactives show top-dose activity, negative = toxicity, actives largely listed as cytotoxic | actives 2% (n = 360,000);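 also: potency is read from the fitted curve at half-maximal effect; 0% = DMSO wells and -100% = cell-free medium wells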
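Cytotoxicity counter-line: IDH1KD HT-1080, 48 h, CellTiter-Glo. Curves classed by r2, magnitude and activity.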
IL1B secr inh = inflammasome signaling inhibition, IL-1 beta readout; AID 743279; THP-1 LPS/ATP IL-1B secretion, AlphaLISA, 16 h; active compounds read low; actives 4.7% (n = 360,000); activity change, % at 57.5 µM; in the data active = activity change below about -50%; inconclusive = mostly about -30% to -49%
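THP-1 cells pretreated 1 hr with compounds (up to 57.5 uM final), then stimulated with LPS (250 ng/mL final) plus ATP (1.25 mM final); secreted IL-1B measured by AlphaLISA after 16 hr, decreased signal indicating inhibition.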
The depositor's hits bear a star; ! = not active in a repeat; [ ] = dose if it differs, or a comment. Compounds with a hit are over-represented: about 19% of the library has one in this group of screens. Unless noted, calls follow the shape of the dose curve; as a rule, active = well fitted curve in the direction sought with a large enough effect; inconclusive = small, poorly fitted or top-dose-only effect, or another doubt; inactive = no such curve, though single readings can be large; an effect the other way counts as inactive or inconclusive. Unless noted, % is scaled to controls: 0 for no effect and ±100 for the full control effect.

Screening CCOC(=O)c1ccc(NC(=O)c2c(NCc3ccc(OC)c(OC)c3OC)sc3c2CCC(C)C3)cc1 (centres undefined) returned TDP1 cell noCPT 26µM* and TDP1 cell CPT inconclusive.
Screening CCCCN(C(C)=O)c1c(CC)nc2ccc(C(=O)NCc3cccs3)cn12 returned TDP1 cell noCPT inconclusive, HT1080NT lethal 11%, TDP1 cell CPT inconclusive, HT1080 IDH1KD tx 11% and IL1B secr inh -5.
For Cc1cc(C)nc(Nc2nc3ccccc3[nH]2)n1 the results were TDP1 cell noCPT -15%, HT1080NT lethal 13%, TDP1 cell CPT 1%, HT1080 IDH1KD tx 1% and IL1B secr inh 27.
Screening COc1ccc(CNC(=O)C(C)N2C(=O)NC(c3ccccc3)(c3ccccc3)C2=O)cc1 (centres undefined) returned TDP1 cell noCPT 2%, HT1080NT lethal -10%, TDP1 cell CPT -12%, HT1080 IDH1KD tx 0% and IL1B secr inh inconclusive.
Screening Cc1nc(Nc2ccncc2)c2oc3ccccc3c2n1 returned TDP1 cell noCPT 12µM*, HT1080NT lethal -15%[9.24 µM], TDP1 cell CPT 10µM*, HT1080 IDH1KD tx 13µM* and IL1B secr inh -93*.
For COc1ccccc1CCNC(=O)C1CC(=O)N(c2ccccc2F)C1 (centres undefined) the results were TDP1 cell noCPT -8%, HT1080NT lethal -3%, TDP1 cell CPT -8%, HT1080 IDH1KD tx 1% and IL1B secr inh 21.
Screening CC1(C)N=C(N)N=C(N)N1c1cccc(CC(=O)Nc2ccccc2)c1 returned TDP1 cell noCPT 2.6µM*, HT1080NT lethal 9.2µM*, TDP1 cell CPT 9.2µM*, HT1080 IDH1KD tx 3.3µM* and IL1B secr inh -11.
COc1ccc(-c2nnn(CC(=O)Nc3sc4c(c3C#N)CCCC4)n2)cc1 was read as TDP1 cell noCPT -20%, HT1080NT lethal 1%, TDP1 cell CPT -14%, HT1080 IDH1KD tx 7% and IL1B secr inh 4.
Screening Cc1ccc(-n2c(=O)c3c4c(sc3n(Cc3cc(=O)n5cc(Cl)ccc5n3)c2=O)CCC4)cc1C returned TDP1 cell noCPT -6% and TDP1 cell CPT -10%.
CC(SC#N)C(=O)C12CC3CC(CC(C3)C1)C2 (centres undefined) was read as TDP1 cell noCPT 4.6µM*, HT1080NT lethal inconclusive, TDP1 cell CPT 7.3µM*, HT1080 IDH1KD tx 16µM* and IL1B secr inh -96*.
`CSc1ccc(CNc2ncc(-c3cccc([N+](=O)[O-])c3)n2C)cc1` gave TDP1 cell noCPT 23µM*, HT1080NT lethal -8%, TDP1 cell CPT 16µM*, HT1080 IDH1KD tx -1% and IL1B secr inh inconclusive.
Screening O=C(c1ccccc1F)c1cc2c(cc1[N+](=O)[O-])OCCO2 returned TDP1 cell noCPT 7%, HT1080NT lethal -1%, TDP1 cell CPT -18%, HT1080 IDH1KD tx -1% and IL1B secr inh 6.
For COc1ccc(OC)c(CNC(=O)CCCn2c(=O)c3cccn3c3cccnc32)c1 the results were TDP1 cell noCPT -22% and TDP1 cell CPT 3%.
For Cc1cccc(Nc2nnc(SCC(=O)Nc3ccccc3[N+](=O)[O-])s2)c1 the results were TDP1 cell noCPT 16µM*, HT1080NT lethal -11%, TDP1 cell CPT inconclusive, HT1080 IDH1KD tx -16% and IL1B secr inh 7.
Screening COc1cc(NC(=O)CC(c2cccs2)N2Cc3ccccc3C2=O)cc(OC)c1OC (centres undefined) returned TDP1 cell noCPT 23µM* and TDP1 cell CPT 23µM*.
Screening CCOc1cc(C(=S)N2CCOCC2)cc(Br)c1OS(=O)(=O)c1ccccc1 returned TDP1 cell noCPT 23µM*, HT1080NT lethal 2%, TDP1 cell CPT inconclusive, HT1080 IDH1KD tx -13% and IL1B secr inh -18.
`Cn1c(CNC(=O)CNC(=O)Cc2ccc(Cl)cc2)cc(=O)n(C)c1=O` gave TDP1 cell noCPT 13%, HT1080NT lethal 24%, TDP1 cell CPT -2%, HT1080 IDH1KD tx 10% and IL1B secr inh 0.
C[C@@H]1CN([C@@H](C)CO)S(=O)(=O)c2ccc(-c3ccc(C#N)cc3)cc2O[C@@H]1CN(C)Cc1ccccn1 was read as TDP1 cell noCPT 13µM*, HT1080NT lethal -18%, TDP1 cell CPT inconclusive, HT1080 IDH1KD tx 0% and IL1B secr inh -28.
`C=CC[C@@H](CC(=O)N[C@H](CO)Cc1ccccc1)C(=O)N[C@@H](C)COC(=O)[C@@H](CC=C)Cc1ccc(F)cc1` gave TDP1 cell noCPT 18µM*, HT1080NT lethal -10%, TDP1 cell CPT inconclusive, HT1080 IDH1KD tx 0% and IL1B secr inh 20.
Screening CCNC(=S)N1CCN(c2ccccn2)CC1 returned TDP1 cell noCPT -23%, HT1080NT lethal 20%, TDP1 cell CPT 26%, HT1080 IDH1KD tx 17% and IL1B secr inh -13.
Screening Cc1ccc(-c2cc(NC(=O)c3ccccc3[N+](=O)[O-])n[nH]2)cc1 returned TDP1 cell noCPT 21µM*, HT1080NT lethal -11%, TDP1 cell CPT inconclusive, HT1080 IDH1KD tx -10% and IL1B secr inh -5.
`O=C(O)C1C2CCC(C2)C1C(=O)N1CCCC1` (centres undefined) gave TDP1 cell noCPT -17%, HT1080NT lethal 4%, TDP1 cell CPT -12%, HT1080 IDH1KD tx 1% and IL1B secr inh 17.
Screening O=C(Nc1nc2ccc(S(=O)(=O)N3CCCC3)cc2s1)C1CCCCC1 returned TDP1 cell noCPT 4.6µM*, HT1080NT lethal 21µM*, TDP1 cell CPT 2.6µM*, HT1080 IDH1KD tx 15µM* and IL1B secr inh -5.
`Nc1c(-c2cccc(Cl)c2)cnn1-c1cccc(C(F)(F)F)c1` gave TDP1 cell noCPT 16µM*, HT1080NT lethal inconclusive, TDP1 cell CPT inconclusive, HT1080 IDH1KD tx -28% and IL1B secr inh -61*.
For CS(=O)(=O)N(CC(=O)N1CCN(c2ccccc2)CC1)c1ccc(Cl)c(C(F)(F)F)c1 the results were TDP1 cell noCPT inconclusive, HT1080NT lethal -9%, TDP1 cell CPT inconclusive, HT1080 IDH1KD tx -19% and IL1B secr inh 0.
For COc1ccc(N2C(=O)CS(=O)(=O)C23C(=O)N(Cc2cccc(F)c2)c2ccccc23)cc1OC (centres undefined) the results were TDP1 cell noCPT inconclusive and TDP1 cell CPT -24%.
CC(C)c1ccc2c(c1)[C@H]1OCC[C@H]1[C@@H](c1cccs1)N2 was read as TDP1 cell noCPT 10µM*, HT1080NT lethal 2.9µM*, TDP1 cell CPT 16µM*, HT1080 IDH1KD tx 3.3µM* and IL1B secr inh -2.
`CCOC(=O)N1CCN(C(=O)CCc2ccc(S(=O)(=O)NC(C)(C)C)cc2)CC1` gave TDP1 cell noCPT 3%, HT1080NT lethal -8%, TDP1 cell CPT -11%, HT1080 IDH1KD tx -9% and IL1B secr inh 30.
Screening C[C@H](NC(=O)c1nc[nH]c1C(=O)NCCCCCNC(=O)OC(C)(C)C)C(=O)OC(C)(C)C returned TDP1 cell noCPT 16µM*, HT1080NT lethal -13%, TDP1 cell CPT 18µM*, HT1080 IDH1KD tx -19% and IL1B secr inh 3.
For Nc1ccc(N=Nc2ccccc2)c(N)n1 the results were TDP1 cell noCPT 11µM*!, HT1080NT lethal 2%, TDP1 cell CPT 9.4µM*!, HT1080 IDH1KD tx -1% and IL1B secr inh -20.
